# Reference: PubChem BioAssay (EPA / NIEHS)
# Results filed as inconclusive are left out. Calls of active or inactive are those of the source. The calls were made as follows: active = hit-call score of the fitted dose curve at least 0.9, where 1 is the maximum; inconclusive = response in the unintended direction; inactive = score below 0.9.
# Experiments:
# [1] = target: human FYN Proto-Oncogene, Src family Tyrosine Kinase (Fyn), FYN (gene 2534) (UniProt P06241); assay: NVS_ENZ_hFyn: NovaScreen (NVS) Enzymatic Assay for human FYN Proto-Oncogene, Src family Tyrosine Kinase (Fyn) (AID 2283161)
# Chain of human FYN Proto-Oncogene, Src family Tyrosine Kinase (Fyn), FYN (gene 2534) (P06241 whole entry, looked up): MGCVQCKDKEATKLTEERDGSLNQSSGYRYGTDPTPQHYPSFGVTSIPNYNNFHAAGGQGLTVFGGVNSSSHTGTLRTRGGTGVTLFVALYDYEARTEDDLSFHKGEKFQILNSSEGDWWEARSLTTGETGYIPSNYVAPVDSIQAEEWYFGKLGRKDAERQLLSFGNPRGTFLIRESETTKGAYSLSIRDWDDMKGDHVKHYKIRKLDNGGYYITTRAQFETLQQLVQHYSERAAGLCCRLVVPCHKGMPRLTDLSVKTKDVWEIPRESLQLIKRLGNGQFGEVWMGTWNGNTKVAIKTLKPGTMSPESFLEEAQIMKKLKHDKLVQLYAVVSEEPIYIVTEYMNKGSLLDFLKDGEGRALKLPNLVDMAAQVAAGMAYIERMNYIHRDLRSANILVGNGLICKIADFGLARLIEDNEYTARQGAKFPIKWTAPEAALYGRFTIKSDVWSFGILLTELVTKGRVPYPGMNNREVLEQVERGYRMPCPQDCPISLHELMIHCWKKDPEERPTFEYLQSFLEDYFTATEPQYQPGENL
# Experimental: (§1) NVS_ENZ_hFyn is a biochemical, single-readout assay that uses extracted gene-proteins in a cell-free assay. Measurements were taken 1 hour after chemical dosing in a 384-well plate.NVS_ENZ_hFyn is one of one assay component(s) measured or calculated from the NVS_ENZ_hFyn assay. It is designed to make measurements of enzyme activity, a form of enzyme reporter, as detected with fluorescence intensity signals by Fluorescence and electrophoretic mobility shift technology.Data from the assay component NVS_ENZ_hFyn was analyzed into 1 assay endpoint. This assay endpoint, NVS_ENZ_hFyn, was analyzed in the positive analysis fitting direction relative to DMSO as the negative control and baseline of activity. Using a type of enzyme reporter, loss-of-signal activity can be used to understand changes in the enzymatic activity as they relate to the gene FYN. Furthermore, this assay endpoint can be referred to as a primary readout, because this assay has produced multiple assay endpoints where this one serves a enzymatic activity function. To generalize the intended target to other relatable targets, this assay endpoint is annotated to the kinase intended target family, where the subfamily is non-receptor tyrosine kinase. […]
# [2] = target: Histone deacetylase 3 (Homo sapiens) (UniProt O15379); assay: NVS_ENZ_hHDAC3: NovaScreen (NVS) Enzymatic Assay for human Histone Deacetylase 3 (HDAC3) (AID 2283163)
# Chain of Histone deacetylase 3 (Homo sapiens) (O15379 whole entry, looked up): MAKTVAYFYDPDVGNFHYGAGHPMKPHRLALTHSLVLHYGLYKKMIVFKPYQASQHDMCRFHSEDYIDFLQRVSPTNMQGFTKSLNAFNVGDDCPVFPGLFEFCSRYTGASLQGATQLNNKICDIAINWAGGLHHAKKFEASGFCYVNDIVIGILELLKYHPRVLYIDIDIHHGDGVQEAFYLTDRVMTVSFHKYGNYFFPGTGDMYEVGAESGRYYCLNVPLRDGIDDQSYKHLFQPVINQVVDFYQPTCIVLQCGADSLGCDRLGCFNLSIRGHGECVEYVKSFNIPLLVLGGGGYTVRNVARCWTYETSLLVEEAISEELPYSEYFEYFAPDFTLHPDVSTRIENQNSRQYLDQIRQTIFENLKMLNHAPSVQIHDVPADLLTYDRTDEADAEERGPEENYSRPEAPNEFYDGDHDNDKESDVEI
# How it was run: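 Cell-free enzyme format: loss of fluorescent product after mobility-shift separation, 1 h incubation, recombinant human HDAC3. Single 25 uM duplicate screen first, then concentration series to a 50 uM top for hits; DMSO as baseline.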
# [3] = target: human IkappaB Kinase alpha (IKKa), CHUK (gene 1147) (UniProt O15111); assay: NVS_ENZ_hIKKa: NovaScreen (NVS) Enzymatic Assay for human IkappaB Kinase alpha (IKKa) (AID 2283167)
# Chain of human IkappaB Kinase alpha (IKKa), CHUK (gene 1147) (O15111 whole entry, looked up): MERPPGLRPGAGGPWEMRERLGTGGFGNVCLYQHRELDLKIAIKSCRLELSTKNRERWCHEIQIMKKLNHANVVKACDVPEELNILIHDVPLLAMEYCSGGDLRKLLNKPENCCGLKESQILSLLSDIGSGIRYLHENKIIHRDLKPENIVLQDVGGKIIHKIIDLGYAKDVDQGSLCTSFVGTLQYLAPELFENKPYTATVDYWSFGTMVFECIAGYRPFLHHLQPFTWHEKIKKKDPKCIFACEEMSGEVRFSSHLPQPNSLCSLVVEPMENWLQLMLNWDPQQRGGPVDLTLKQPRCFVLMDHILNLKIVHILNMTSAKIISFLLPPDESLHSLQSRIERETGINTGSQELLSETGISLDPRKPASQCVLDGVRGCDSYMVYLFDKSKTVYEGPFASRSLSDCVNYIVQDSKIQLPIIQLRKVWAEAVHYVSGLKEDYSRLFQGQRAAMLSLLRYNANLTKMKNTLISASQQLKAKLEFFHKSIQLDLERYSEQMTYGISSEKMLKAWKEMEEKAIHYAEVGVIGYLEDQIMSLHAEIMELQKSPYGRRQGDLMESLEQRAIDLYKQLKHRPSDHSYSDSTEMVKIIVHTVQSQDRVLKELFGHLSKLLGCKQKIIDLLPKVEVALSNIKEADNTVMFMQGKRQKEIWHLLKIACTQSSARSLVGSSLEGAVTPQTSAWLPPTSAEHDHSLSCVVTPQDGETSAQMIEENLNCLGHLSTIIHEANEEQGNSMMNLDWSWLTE
# How it was run: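 Compounds first run in duplicate at 25 uM, those meeting threshold (e.g. 30% inhibition) retested to maximum 50 uM. Enzyme activity of recombinant IKKa measured by fluorescence with electrophoretic mobility shift separation, 1 hour post-dosing, DMSO baseline.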
# [4] = target: human LYN Proto-Oncogene, Src family Tyrosine Kinase (LynA), LYN (gene 4067) (UniProt P07948); assay: NVS_ENZ_hLynA: NovaScreen (NVS) Enzymatic Assay for human LYN Proto-Oncogene, Src family Tyrosine Kinase (LynA) (AID 2283173)
# Chain of human LYN Proto-Oncogene, Src family Tyrosine Kinase (LynA), LYN (gene 4067) (P07948 whole entry, looked up): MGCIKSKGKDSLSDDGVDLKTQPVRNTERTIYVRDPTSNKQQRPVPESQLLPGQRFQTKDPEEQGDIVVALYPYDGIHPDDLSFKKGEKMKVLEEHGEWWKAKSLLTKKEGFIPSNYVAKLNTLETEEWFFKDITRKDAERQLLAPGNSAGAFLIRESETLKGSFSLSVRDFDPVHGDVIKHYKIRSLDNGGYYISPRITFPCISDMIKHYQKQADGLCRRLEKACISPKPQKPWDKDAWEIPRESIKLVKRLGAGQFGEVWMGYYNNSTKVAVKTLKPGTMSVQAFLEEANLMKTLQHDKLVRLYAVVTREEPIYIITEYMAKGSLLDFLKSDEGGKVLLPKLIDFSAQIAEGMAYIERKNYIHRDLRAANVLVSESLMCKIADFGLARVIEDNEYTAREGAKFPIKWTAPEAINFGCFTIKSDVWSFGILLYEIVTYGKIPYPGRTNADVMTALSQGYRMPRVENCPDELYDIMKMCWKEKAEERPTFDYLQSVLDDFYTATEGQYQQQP
# How it was run: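 Recombinant kinase with fluorescent substrate; product separated from substrate by electrophoretic mobility shift and read 1 h after dosing. Duplicate screen at 25 uM, then concentration-response up to 50 uM; activity scored as signal loss against DMSO.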
# [5] = target: human Insulin Receptor (InsR), INSR (gene 3643) (UniProt P06213); assay: NVS_ENZ_hInsR: NovaScreen (NVS) Enzymatic Assay for human Insulin Receptor (InsR) (AID 2283168)
# Chain of human Insulin Receptor (InsR), INSR (gene 3643) (P06213 whole entry, looked up): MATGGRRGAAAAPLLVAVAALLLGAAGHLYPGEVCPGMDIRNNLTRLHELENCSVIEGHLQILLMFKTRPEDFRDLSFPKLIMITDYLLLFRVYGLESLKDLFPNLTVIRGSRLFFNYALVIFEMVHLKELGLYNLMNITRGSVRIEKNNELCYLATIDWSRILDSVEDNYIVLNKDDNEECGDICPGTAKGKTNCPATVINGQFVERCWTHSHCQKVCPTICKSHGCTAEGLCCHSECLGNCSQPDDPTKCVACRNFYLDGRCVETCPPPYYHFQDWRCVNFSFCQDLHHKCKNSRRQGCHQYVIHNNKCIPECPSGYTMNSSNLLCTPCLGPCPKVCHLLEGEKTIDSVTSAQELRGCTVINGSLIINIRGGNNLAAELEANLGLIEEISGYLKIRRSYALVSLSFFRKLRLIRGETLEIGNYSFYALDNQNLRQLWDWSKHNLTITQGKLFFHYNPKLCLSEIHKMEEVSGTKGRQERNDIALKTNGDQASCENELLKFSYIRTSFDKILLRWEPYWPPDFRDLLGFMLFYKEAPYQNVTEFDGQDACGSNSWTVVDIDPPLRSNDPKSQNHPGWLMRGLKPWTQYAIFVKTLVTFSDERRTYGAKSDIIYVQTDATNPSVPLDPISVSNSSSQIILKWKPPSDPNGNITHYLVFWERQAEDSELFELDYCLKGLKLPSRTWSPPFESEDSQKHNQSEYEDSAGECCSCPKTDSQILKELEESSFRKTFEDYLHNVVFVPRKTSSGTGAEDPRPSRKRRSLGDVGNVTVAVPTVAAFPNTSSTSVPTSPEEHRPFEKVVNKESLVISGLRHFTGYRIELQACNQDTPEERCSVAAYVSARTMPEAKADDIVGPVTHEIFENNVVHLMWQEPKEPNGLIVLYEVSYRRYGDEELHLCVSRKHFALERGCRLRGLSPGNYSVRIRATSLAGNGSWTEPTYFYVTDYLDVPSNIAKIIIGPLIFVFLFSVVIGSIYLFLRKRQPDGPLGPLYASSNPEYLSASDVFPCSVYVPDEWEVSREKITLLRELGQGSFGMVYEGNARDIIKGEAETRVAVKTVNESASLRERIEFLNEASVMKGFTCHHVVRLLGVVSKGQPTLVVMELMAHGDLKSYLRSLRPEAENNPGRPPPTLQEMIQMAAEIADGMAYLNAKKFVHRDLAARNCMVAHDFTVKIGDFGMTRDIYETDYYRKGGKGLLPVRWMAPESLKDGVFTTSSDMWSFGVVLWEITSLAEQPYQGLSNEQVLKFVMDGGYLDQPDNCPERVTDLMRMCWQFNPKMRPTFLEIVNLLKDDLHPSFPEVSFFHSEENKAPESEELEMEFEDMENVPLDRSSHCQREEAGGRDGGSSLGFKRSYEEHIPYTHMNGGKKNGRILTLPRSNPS
# How it was run: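 Cell-free enzyme assay read 1 h post-dose by fluorescence after substrate/product mobility-shift separation. Duplicate 25 uM primary screen, then singleton concentration-response up to 50 uM for compounds passing threshold; loss of signal vs DMSO.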
# [6] = target: human c-Jun N-terminal Kinases (JNK2), MAPK9 (gene 5601) (UniProt P45984); assay: NVS_ENZ_hJNK2: NovaScreen (NVS) Enzymatic Assay for human c-Jun N-terminal Kinases (JNK2) (AID 2283171)
# Chain of human c-Jun N-terminal Kinases (JNK2), MAPK9 (gene 5601) (P45984 whole entry, looked up): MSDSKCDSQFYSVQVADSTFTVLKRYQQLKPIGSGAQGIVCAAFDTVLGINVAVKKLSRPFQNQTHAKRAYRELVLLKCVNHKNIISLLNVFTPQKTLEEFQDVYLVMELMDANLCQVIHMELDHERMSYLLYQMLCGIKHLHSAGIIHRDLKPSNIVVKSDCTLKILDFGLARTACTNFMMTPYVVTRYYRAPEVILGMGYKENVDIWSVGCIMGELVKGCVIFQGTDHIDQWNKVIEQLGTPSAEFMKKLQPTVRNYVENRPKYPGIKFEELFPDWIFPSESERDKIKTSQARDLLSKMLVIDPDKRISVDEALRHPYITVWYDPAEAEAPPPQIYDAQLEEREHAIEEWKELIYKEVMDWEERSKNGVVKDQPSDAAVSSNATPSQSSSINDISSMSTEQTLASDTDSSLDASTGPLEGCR
# How it was run: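 Chemicals first tested in duplicate at 25 uM, then in singleton concentration series up to 50 uM, against extracted JNK2 enzyme. Activity loss read by fluorescence with mobility-shift separation 1 h post-dose; DMSO baseline.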
# [7] = target: Mitogen-activated protein kinase 3 (Homo sapiens) (UniProt P27361); assay: NVS_ENZ_hMAPK3: NovaScreen (NVS) Enzymatic Assay for human Mitogen-Activated Protein Kinase 3 (MAPK 3) (AID 2283177)
# Chain of Mitogen-activated protein kinase 3 (Homo sapiens) (P27361 whole entry, looked up): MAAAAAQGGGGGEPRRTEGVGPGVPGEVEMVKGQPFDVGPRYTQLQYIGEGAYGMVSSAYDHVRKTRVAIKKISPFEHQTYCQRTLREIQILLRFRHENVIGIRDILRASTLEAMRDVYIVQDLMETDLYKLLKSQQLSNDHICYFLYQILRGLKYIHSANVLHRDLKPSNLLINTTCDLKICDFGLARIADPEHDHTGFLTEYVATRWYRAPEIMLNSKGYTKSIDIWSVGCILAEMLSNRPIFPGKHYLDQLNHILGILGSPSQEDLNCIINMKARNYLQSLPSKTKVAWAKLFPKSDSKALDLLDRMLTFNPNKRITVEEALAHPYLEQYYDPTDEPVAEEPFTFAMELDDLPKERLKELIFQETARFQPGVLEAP
# Experimental: as §1, with “NVS_ENZ_hMAPK3” for “NVS_ENZ_hFyn”, “plate.NVS_ENZ_hMAPK3” for “plate.NVS_ENZ_hFyn”, “NVS_ENZ_hMAPK3,” for “NVS_ENZ_hFyn,”, “MAPK3.” for “FYN.”, “serine/threonine” for “non-receptor tyrosine”
smiles,measurement,setting,value
CCCCc1ccccc1,outcome,[1],inactive
CCOS(=O)(=O)OCC,outcome,[2],inactive
Cc1cccc(N)c1,outcome,[3],inactive
same,outcome,[4],inactive
O=P(Oc1ccccc1)(Oc1ccccc1)Oc1ccccc1,outcome,[3],inactive
same,outcome,[5],inactive
CC(C)(C)OOC(C)(C)C,outcome,[6],inactive
same,outcome,[7],inactive
Cc1ccc(O)cc1C,outcome,[6],inactive
Nc1cc2c3c(c1)C(c1ccccc1)=N[C@@H](NC(=O)c1cccnc1)C(=O)N3CC2,outcome,[7],inactive
